Test results: paper PMC6925144, “A prospective compound screening contest identified broader inhibitors for Sirtuin 1” (Scientific Reports, 2019)

Target: NAD-dependent deacetylase Sirtuin 1 (human, UniProt Q96EB6)
Assay: primary screen, percent inhibition; higher = more effect of the substance
Parameters: mean of n = 4
Conditions: 10 µM
Method: Note that the inhibitory assay was conducted with NAD+.

Chain of NAD-dependent deacetylase Sirtuin 1 (Q96EB6 2-747 limits assumed): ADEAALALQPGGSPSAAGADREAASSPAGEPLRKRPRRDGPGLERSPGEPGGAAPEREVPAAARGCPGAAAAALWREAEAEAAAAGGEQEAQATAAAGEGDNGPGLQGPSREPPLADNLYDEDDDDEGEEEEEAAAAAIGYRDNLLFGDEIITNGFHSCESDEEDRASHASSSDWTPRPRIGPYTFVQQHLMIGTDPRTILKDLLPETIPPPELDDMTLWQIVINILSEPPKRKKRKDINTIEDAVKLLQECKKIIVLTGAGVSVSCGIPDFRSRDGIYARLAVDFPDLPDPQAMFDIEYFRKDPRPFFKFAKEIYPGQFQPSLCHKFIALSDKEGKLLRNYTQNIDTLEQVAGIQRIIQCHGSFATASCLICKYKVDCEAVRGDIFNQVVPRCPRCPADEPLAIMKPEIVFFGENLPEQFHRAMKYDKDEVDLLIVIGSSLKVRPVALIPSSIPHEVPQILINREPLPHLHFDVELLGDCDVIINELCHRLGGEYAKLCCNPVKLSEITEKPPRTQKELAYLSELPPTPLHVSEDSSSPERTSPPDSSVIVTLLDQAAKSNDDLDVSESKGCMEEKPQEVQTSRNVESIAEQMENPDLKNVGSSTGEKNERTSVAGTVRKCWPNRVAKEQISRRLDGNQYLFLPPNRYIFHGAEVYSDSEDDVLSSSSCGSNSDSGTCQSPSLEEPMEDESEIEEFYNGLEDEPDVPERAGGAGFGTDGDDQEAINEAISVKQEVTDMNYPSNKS

| Compound | TSA(without NAD+) / Inhibitory assay (Promega kit) / Mean (%) | TSA(with NAD+) / Inhibitory assay (Promega kit) / Mean (%) |
| --- | --- | --- |
| COc1ccc(N(C)S(=O)(=O)c2cccc(C(=O)Nc3ccc(Br)c(C(F)(F)F)c3)c2)cc1 | 5.07 | – |
| CC(=C/c1ccccc1)/C=N/NC(=O)c1cc(-c2ccc(C)cc2)n[nH]1 | 0.0522 | – |
| O=C1NC(=O)c2ccccc2/C1=C\NNC(=O)C12CC3CC(CC(C3)C1)C2 | – | 27.6 |
| COc1ccc(N(C)S(=O)(=O)c2cccc(C(=O)Nc3ccc(Cl)cc3)c2)cc1 | – | 17.6 |
| Cc1ccc(C(C)(C)C)cc1S(=O)(=O)Nc1cccc(C(=O)NNC(=O)c2cccc(S(=O)(=O)Nc3cccc(C(F)(F)F)c3)c2)c1 | -8.09 | – |
| NC1=Nc2nc3ccccc3n2C(c2ccc(-c3ccc(C(=O)O)cc3)o2)N1 (centres unmarked) | 17.6 | – |
| Oc1cccc2c1Cc1c-2nc2ccc(Cl)cc2c1-c1ccccc1Cl | – | 24.3 |
| COc1ccc(N(C)S(=O)(=O)c2cccc(C(=O)Nc3ccc(Br)cc3)c2)cc1 | – | 29.2 |
